# PubChem BioAssay (NCATS)
# Inconclusive results are not listed. Entries that show only a call come without a potency. Calls of active or inactive are those of the source. Calls follow the shape of the dose curve; as a rule, active = well fitted curve in the direction sought with a large enough effect; inconclusive = small, poorly fitted or top-dose-only effect, or another doubt; inactive = no such curve, though single readings can be large; an effect the other way counts as inactive or inconclusive.
# Assays:
# [1] = qHTS for compounds that reverse cellular toxicity of Amyloid beta (A-beta) peptide in yeast: LOPAC Validation Assay (AID 720559)
# In short: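 Yeast expressing toxic A-beta grown with pinned compounds at 30 C for 48 hr. Growth measured as absorbance at 600 nm; data normalized to DMSO and to an equimolar FeCl3/clioquinol mixture as positive control.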
# [2] = qHTS for Activators of Parkin Expression: LOPAC Validation Assay (NLuc Reporter) (AID 720572)
# In short: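 Neuronal line stably carrying a FLuc/NLuc coincidence reporter under the Parkin promoter, seeded 24 h, then dosed in 7-point series for 24 h at 37 C. NLuc luminescence read after FLuc; normalized to DMSO and positive control (100%).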
# [3] = qHTS for Activators of Parkin Expression: LOPAC Validation Assay (FLuc Reporter) (AID 720573)
# In short: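 Neuronal cell line stably expressing FLuc/NLuc coincidence reporter under the Parkin promoter, 1,500 cells/well, dosed 24 h after seeding in 7-point series for 24 h at 37 C. FLuc luminescence read; normalized to DMSO and positive control (100%).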
Compound,outcome [1],Potency [2],Potency [3]
CC(C)NC[C@H](O)COc1cccc2ccccc12,inactive,inactive,inactive
N=C(N)c1ccccc1,inactive,inactive,inactive
CSC(=N)N,inactive,inactive,inactive
O=c1onc2cnc3ccccc3n12,inactive,inactive,inactive
CN1Cc2sccc2C(c2ccc(O)c(O)c2)C1 (centres undefined),inactive,inactive,inactive
Nc1ncnc2c1ncn2C1CCCO1 (centres undefined),inactive,inactive,inactive
CCCCCCCCCC[Si](C)(C)CCC(=O)NC(Cc1ccc(C)cc1)c1ccccc1 (centres undefined),inactive,inactive,inactive
CCN(c1nc(N)c(C(=O)N=C(N)N)nc1Cl)C(C)C,inactive,inactive,inactive
Oc1cc(O)c2c(c1)O[C@H](c1ccc(O)c(O)c1)[C@@H](O)C2,inactive,inactive,inactive
N=C(N)c1ccc(N)cc1,inactive,inactive,inactive
CC(=O)[C@H]1CCC2C3CC=C4C[C@@H](OS(=O)(=O)O)CC[C@]4(C)C3CC[C@@]21C (some centres undefined),inactive,inactive,inactive
CCCn1c(=O)c2[nH]c(-c3ccc(S(=O)(=O)O)cc3)nc2n(CCC)c1=O,inactive,inactive,inactive
CC1CCN=C(N)S1 (centres undefined),inactive,inactive,inactive
CN1CCC2(CCN3CCc4c(oc5ccccc45)C3C2)N(C)C1=O (centres undefined),inactive,inactive,inactive
NC(=O)CC[C@H](N)C(=O)O,inactive,inactive,inactive
C[C@H](O)C(=O)C1=Nc2c(nc(N)[nH]c2=O)NC1,inactive,inactive,inactive
O=C(O)C1=CC(=C(c2ccc(O)c(C(=O)O)c2)c2ccc(O)c(C(=O)O)c2)C=CC1=O,inactive,inactive,inactive
O=C1Nc2ccc(I)cc2/C1=C/c1cc(Br)c(O)c(Br)c1,inactive,inactive,inactive
N[C@H](C(=O)O)c1cc(O)cc(O)c1,inactive,inactive,inactive
N[C@@H](Cc1c[nH]c2ccccc12)C(=O)O,inactive,inactive,inactive
CC(C)(C)NCC(O)COc1cccc2[nH]c(=O)[nH]c12 (centres undefined),inactive,inactive,inactive
c1ccc2c(c1)CCC[C@H]2Nc1nc2ccccc2[nH]1,inactive,inactive,inactive
O=C(O)/C=C/c1cnc[nH]1,inactive,inactive,inactive

Compound,outcome [1],Potency [2],Potency [3]
O=C(O)C1CCNCC1,inactive,inactive,inactive
C[C@](Cc1ccc(O)c(O)c1)(NN)C(=O)O,inactive,inactive,inactive
CC(=O)NNC(=O)N1Cc2ccccc2Oc2ccc(Cl)cc21,inactive,inactive,inactive
O=C(O)CCC/C=C\C[C@@H]1[C@@H](/C=C/[C@H](O)C2Cc3ccccc3C2)[C@@H](F)C[C@@H]1O,inactive,,inactive
N[C@H](C(=O)O)[C@H](Cc1ccccc1)C(=O)O,,inactive,inactive
N[C@@H](CS(=O)O)C(=O)O,inactive,,inactive
NC1(C(=O)O)CCCCC1,inactive,,inactive
COc1ccc(-c2cc3ncc(C)n3c(Nc3ncccc3C(N)=O)n2)cc1OC,,inactive,inactive
[Li+],inactive,,inactive
NC(N)=NC(N)=Nc1cccc(Cl)c1,,inactive,inactive
Cc1cccc(C)c1OCC(N)C(C)C (centres undefined),inactive,,inactive
N[C@H](C(=O)O)[C@H]1C[C@@H]1C(=O)O,,inactive,inactive
CO/N=C(\C(=O)N[C@@H]1C(=O)N2C(C(=O)O)=C(CSc3nc(=O)c(O)nn3C)CSC12)c1csc(N)n1 (some centres undefined),,,inactive
OC1(c2ccc(Cl)cc2)CCN(Cc2c[nH]c3ccccc23)CC1,inactive,,inactive
NOCC(=O)O,inactive,,inactive
Nc1ncnc2c1c(-c1ccc(Oc3ccccc3)cc1)cn2C1CCCC1,inactive,inactive,inactive
O=C(O)c1cccnc1C(=O)O,,inactive,inactive
Cc1ccccc1/C=C/C1=NCCN1,,inactive,inactive
NC/C=C\C(=O)O,,inactive,inactive
C[C@]12C=CC(=O)C=C1CC[C@@H]1C2=CC[C@]2(C)[C@@H](C(=O)CN3CCN(c4cc(N5CCCC5)nc(N5CCCC5)n4)CC3)CC[C@@H]12,,inactive,
COc1ccc2c(c1)c(CC(=O)O)c(C)n2Cc1ccc(Cl)cc1,inactive,,inactive
C=C1C[C@@]23CC[C@H]4[C@@](C)(CCC[C@@]4(C)C(=O)OC4OC(CO)C(O)C(O)C4O)[C@@H]2CC[C@]1(OC1OC(CO)C(O)C(O)C1OC1OC(CO)C(O)C(O)C1O)C3 (some centres undefined),,,inactive
